In PubChem BioAssay:
The source made the active and inactive calls. Cut-off read from the data, not from the text of the source, unless noted: active = inhibition above about 80%; inactive = the rest.

How the values were obtained:
[1] = LFS_MB_P medulloblastoma growth inhibition, cell-based, chromothripsis tumors, cisplatin or BGB combos (AID 1671449); conditions: LFS_MB_P medulloblastoma cells;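 note: cells exposed for 96 hours; 0% = vehicle DMSO and 100% = killing by high DMSO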
[2] = HDN33 neuroblastoma growth inhibition, cell-based, chromothripsis tumors, cisplatin or BGB combos (AID 1671450); conditions: HDN33 neuroblastoma cells, stronger effect = higher value;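 note: cells exposed to compound for four days; 0% = vehicle DMSO and 100% = cell killing by high DMSO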
[3] = ICB984 medulloblastoma cell growth inhibition, synergistic combos for chromothripsis tumors, cisplatin or BGB combos (AID 1671451; call rule not given here;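 note: cells exposed for 96 hours before readout; 0% = vehicle DMSO and 100% = killing by high DMSO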); conditions: ICB984 medulloblastoma cells, drug combinations, stronger effect = higher value
[4] = LFS_MB_1R medulloblastoma cell growth inhibition, synergistic combos for chromothripsis tumors, cisplatin or BGB combos (AID 1671452); conditions: LFS_MB_1R medulloblastoma cells, stronger effect = higher value;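 note: cells exposed for 96 hours before readout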
[5] = HTB85 osteosarcoma cell growth inhibition, synergistic combos for chromothripsis tumors, BGB or cisplatin IC20 combos (AID 1671453); conditions: HTB85 osteosarcoma cells, drug combinations, stronger effect = higher value;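 note: cells exposed for 96 hours before readout; 0% = vehicle DMSO and 100% = high DMSO killing control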
[6] = CRL2098 osteosarcoma cell growth inhibition, synergistic combos for chromothripsis tumors, BGB or cisplatin IC20 combos (AID 1671454); conditions: CRL2098 osteosarcoma cells, drug combinations, stronger effect = higher value;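 note: cells exposed for 96 h before readout; 0% = vehicle DMSO and 100% = killing by high DMSO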
[7] = HD-MB03 medulloblastoma cell growth inhibition, synergistic combos for chromothripsis tumors, BGB or cisplatin IC20 combos (AID 1671455; in the data active = inhibition above about 83%;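 note: 0% = vehicle DMSO and 100% = high DMSO as cytotoxic control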); conditions: HD-MB03 medulloblastoma cells, stronger effect = higher value
[8] = UWB1.289 ovarian carcinoma cell growth inhibition, synergistic combos for chromothripsis tumors, BGB or cisplatin combos (AID 1671456); conditions: UWB1.289 ovarian carcinoma cells, stronger effect = higher value;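 note: cells exposed to compound for four days; 0% = vehicle DMSO and 100% = killing by high DMSO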
[9] = LFS_MB_2R medulloblastoma cell growth inhibition, synergistic combos for chromothripsis tumors, cisplatin combos (AID 1671457); conditions: LFS_MB_2R medulloblastoma cells, stronger effect = higher value;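 note: cells exposed to compound for four days before readout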
[10] = MDA-MB-436 breast carcinoma cell growth inhibition, synergistic combos for chromothripsis tumors, BGB or cisplatin combos (AID 1671458; call rule not given here;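 note: cells exposed for 96 hours; 0% = vehicle DMSO and 100% = killing by high DMSO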); conditions: MDA-MB-436 breast carcinoma growth inhibition, drug combinations, stronger effect = higher value
[11] = UWB1.289_BRCA1 ovarian cancer growth, cell-based, BGB or cisplatin combinations (AID 1671459); conditions: UWB1.289 BRCA1 ovarian carcinoma, drug combinations, stronger effect = higher value
[12] = human astrocyte viability loss, single and combined drugs, cytotoxicity control for chromothriptic childhood tumor combination screen, cell-based, BGB or cisplatin IC20 combos (AID 1671460); conditions: Human astrocytes, drug combinations, stronger effect = higher value;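 note: cells exposed to compounds for 96 hours before viability readout; 0% = vehicle and 100% = killing control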
[13] = growth inhibition of BT084 medulloblastoma cells, cell-based, ICGC_MB145, cisplatin and BGB IC40 combos (AID 1671461); conditions: drug combinations, stronger effect = higher value;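 note: cells exposed to drugs for 96 hours; 0% = vehicle DMSO and 100% = high DMSO full killing control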
[14] = growth inhibition of RCMB18 medulloblastoma cells, cell-based, cisplatin and BGB IC40 combos (AID 1671462); conditions: stronger effect = higher value;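 note: cells exposed to compound for four days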
[15] = growth inhibition of CRL1545 osteosarcoma cells, cell-based, cisplatin and BGB IC20 combos (AID 1671464); conditions: stronger effect = higher value;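 note: cells exposed to compound for 96 hours before readout; 0% = vehicle DMSO and 100% = high DMSO killing control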
[16] = at 0.5 µM, stronger effect = higher value
[17] = measured here: combination with BGB IC20, at 0.005 µM
[18] = measured here: combination with BGB IC40, at 0.005 µM
[19] = measured here: combination with BGB IC40, at 0.05 µM
[20] = measured here: combination with cisplatin, at 0.5 µM, stronger effect = higher value
[21] = measured here: combination with cisplatin, at 5 µM, stronger effect = higher value
[22] = measured here: with BGB IC20 combination, at 0.5 µM
[23] = measured here: with cisplatin IC20 combination, at 0.5 µM
[24] = measured here: 5 uM single agent, at 5 µM
[25] = measured here: combination with cisplatin, at 0.5 µM
[26] = measured here: combination with cisplatin, at 5 µM
[27] = measured here: with BGB IC20, at 0.5 µM
[28] = measured here: with BGB IC20, at 5 µM
[29] = measured here: with cisplatin IC20, at 0.5 µM
[30] = measured here: with cisplatin IC20, at 5 µM
[31] = measured here: combination with BGB at IC20, at 0.5 µM
[32] = measured here: combination with cisplatin at IC20, at 0.5 µM
[33] = measured here: combo with BGB at IC20, at 0.5 µM
[34] = measured here: combo with cisplatin at IC20, at 0.5 µM
[35] = measured here: inhibition with BGB combination, at 0.05 µM
[36] = measured here: inhibition with cisplatin combination, at 0.05 µM
[37] = measured here: BGB combination, at 0.5 µM
[38] = measured here: BGB combination, at 5 µM
[39] = measured here: cisplatin combination, at 0.5 µM
[40] = measured here: cisplatin combination, at 5 µM
[41] = BGB combination, concentration series, at 5 µM
[42] = cisplatin combination, concentration series, at 5 µM
[43] = measured here: combo with BGB IC20, at 0.5 µM
[44] = measured here: combo with cisplatin IC20, at 0.5 µM
[45] = cisplatin combination, at 0.5 µM
[46] = measured here: BGB IC40 combination 0.05 uM, at 0.05 µM
[47] = measured here: BGB IC40 combination, at 0.05 µM

In the case of `CC1CNC(=O)NC1=O` (stereo unspecified), the inhibition [1, 16] is reported as -30.6% (inactive), the inhibition [1, 17] is reported as -22% and the inhibition [1, 18] is reported as -7.63%. The inhibition [1, 19] was -15.7%, the inhibition [1, 20] was -39.2% and the inhibition [1, 21] was -13.3%. For the same molecule, the inhibition ([2]; BGB combo, at 5 µM) was -40.2%, the inhibition ([2]; at 0.5 µM) was -17.3% (inactive) and the inhibition ([2]; cisplatin combo, at 5 µM) was -24%. The inhibition [2, 22] was -4.75%, the inhibition [2, 23] was -15.4% and the inhibition ([2]; single agent, at 5 µM) was 2.08%. It also gave an inhibition ([3]; BGB IC20 combo, at 0.005 µM) of -33.2%, an inhibition ([3]; BGB IC40 combo, at 0.005 µM) of -36.3% and an inhibition ([3]; BGB IC40 combo, at 0.05 µM) of -20.7%. The inhibition ([3]; at 0.5 µM) was -43.5% (inactive), the inhibition ([3]; cisplatin combo, at 0.05 µM) was -20.7% and the inhibition ([3]; cisplatin combo, at 0.5 µM) was -62.7%. For the same molecule, the inhibition ([3]; cisplatin combo, at 5 µM) was -40.7%, the inhibition [3, 24] was -37.5% and the inhibition ([4]; at 0.5 µM) was -30.6% (inactive). For the same molecule, the inhibition [4, 19] was -35.2%, the inhibition [4, 25] was 5.53% and the inhibition [4, 26] was 23.2%. The inhibition ([5]; at 0.5 µM) was -31.7% (inactive), the inhibition [5, 27] was -55.6% and the inhibition [5, 28] was -9.18%. For the same molecule, the inhibition [5, 29] was -36.4%, the inhibition [5, 30] was -7.78% and the inhibition ([5]; single agent, at 5 µM) was -19.6%. The inhibition ([6]; at 0.5 µM) was -81.6% (inactive), the inhibition [6, 31] was -71.8% and the inhibition [6, 32] was -130%. For the same molecule, the inhibition ([7]; at 0.5 µM) was 7.56% (inactive), the inhibition [7, 33] was 12% and the inhibition [7, 34] was 16.9%. The inhibition ([8]; at 0.5 µM) was -15.4% (inactive), the inhibition [8, 35] was -40% and the inhibition [8, 36] was -20.8%. For the same molecule, the inhibition ([9]; at 0.5 µM) was -25.2% (inactive), the inhibition [9, 25] was -28% and the inhibition [9, 26] was -26.8%. The inhibition ([10]; at 0.5 µM) was -18.9% (inactive), the inhibition [10, 37] was -18.5% and the inhibition [10, 38] was -17.9%. It also gave an inhibition [10, 39] of -32%, an inhibition [10, 40] of -4.6% and an inhibition [11, 41] of 1.37%. For the same molecule, the inhibition ([11]; at 0.5 µM) was -11% (inactive), the inhibition [11, 42] was 10.9% and the inhibition ([12]; at 0.5 µM) was 12.2% (inactive). For the same molecule, the inhibition [12, 43] was 9.11%, the inhibition [12, 44] was 12% and the inhibition ([13]; at 0.5 µM) was -12.5% (inactive). The inhibition [13, 45] was -19.5%, the inhibition ([13]; cisplatin combination, at 5 µM) was -47.1% and the inhibition [13, 46] was -27%. The inhibition ([13]; single agent, at 5 µM) was -16.6%, the inhibition ([14]; at 0.5 µM) was -12% (inactive) and the inhibition ([14]; cisplatin combo, at 5 µM) was -15.1%. The inhibition [14, 47] was -20.6%, the inhibition [14, 25] was -13.2% and the inhibition ([14]; single agent, at 5 µM) was -49.2%. The inhibition ([15]; at 0.5 µM) was -21.8% (inactive), the inhibition [15, 22] was -10.4% and the inhibition [15, 23] was -27.5%. For the same molecule, the inhibition ([15]; single agent, at 0.05 µM) was 3.21% and the inhibition ([15]; single agent, at 5 µM) was -10.2%.

With `C=C(NC(=O)C(=C)NC(=O)c1csc(C2=NC3c4csc(n4)C4NC(=O)c5csc(n5)C(C(C)(O)C(C)O)NC(=O)C5CSC(=N5)/C(=C/C)NC(=O)C(C(C)O)NC(=O)c5csc(n5)C3(CC2)NC(=O)C(C)NC(=O)C(=C)NC(=O)C(C)NC(=O)C(C(C)CC)NC2C=Cc3c(C(C)O)cc(nc3C2O)C(=O)OC4C)n1)C(N)=O` (stereo unspecified) the inhibition [1, 16] was -22.9% (inactive), the inhibition [1, 17] was -22.9% and the inhibition [1, 18] was -22.6%. It also gave an inhibition [1, 19] of -22%, an inhibition [1, 20] of -25.6% and an inhibition [1, 21] of 114%. For the same molecule, the inhibition ([2]; BGB combo, at 5 µM) was 99.7%, the inhibition ([2]; at 0.5 µM) was -22.8% (inactive) and the inhibition ([2]; cisplatin combo, at 5 µM) was 99.7%. For the same molecule, the inhibition [2, 22] was -25.3%, the inhibition [2, 23] was -12.8% and the inhibition ([2]; single agent, at 5 µM) was 99.8%. It also gave an inhibition ([3]; BGB IC20 combo, at 0.005 µM) of 7.79%, an inhibition ([3]; BGB IC40 combo, at 0.005 µM) of -7.37% and an inhibition ([3]; BGB IC40 combo, at 0.05 µM) of 95.2%. For the same molecule, the inhibition ([3]; at 0.5 µM) was -28.5% (inactive), the inhibition ([3]; cisplatin combo, at 0.05 µM) was 95% and the inhibition ([3]; cisplatin combo, at 0.5 µM) was -29.7%. The inhibition ([3]; cisplatin combo, at 5 µM) was -54.9%, the inhibition [3, 24] was -28.7% and the inhibition ([4]; at 0.5 µM) was -38.7% (inactive). It also gave an inhibition [4, 19] of -31%, an inhibition [4, 25] of -9.9% and an inhibition [4, 26] of 100%. For the same molecule, the inhibition ([5]; at 0.5 µM) was 11.5% (inactive), the inhibition [5, 27] was 1.15% and the inhibition [5, 28] was 70.9%. For the same molecule, the inhibition [5, 29] was -4.79%, the inhibition [5, 30] was 86.9% and the inhibition ([5]; single agent, at 5 µM) was 98.8%. For the same molecule, the inhibition ([6]; at 0.5 µM) was -6.59% (inactive), the inhibition [6, 31] was 7.69% and the inhibition [6, 32] was -29.4%. For the same molecule, the inhibition ([7]; at 0.5 µM) was 2.14% (inactive), the inhibition [7, 33] was 13.1% and the inhibition [7, 34] was -39.1%. The inhibition ([8]; at 0.5 µM) was -0.91% (inactive), the inhibition [8, 35] was -20.4% and the inhibition [8, 36] was -15.4%. For the same molecule, the inhibition ([9]; at 0.5 µM) was -37% (inactive), the inhibition [9, 25] was -29.7% and the inhibition [9, 26] was 104%. For the same molecule, the inhibition ([10]; at 0.5 µM) was 16.8% (inactive), the inhibition [10, 37] was 16.2% and the inhibition [10, 38] was 90.8%. For the same molecule, the inhibition [10, 39] was 25.6%, the inhibition [10, 40] was 94.8% and the inhibition [11, 41] was 97.5%. The inhibition ([11]; at 0.5 µM) was 2.16% (inactive), the inhibition [11, 42] was 94.4% and the inhibition ([12]; at 0.5 µM) was -36.8% (inactive). The inhibition [12, 43] was -24.8%, the inhibition [12, 44] was -63.7% and the inhibition ([13]; at 0.5 µM) was 13.8% (inactive). It also gave an inhibition [13, 45] of 15.3%, an inhibition ([13]; cisplatin combination, at 5 µM) of 91.8% and an inhibition [13, 46] of -3.57%. For the same molecule, the inhibition ([13]; single agent, at 5 µM) was 104%, the inhibition ([14]; at 0.5 µM) was -9.28% (inactive) and the inhibition ([14]; cisplatin combo, at 5 µM) was 96.8%. The inhibition [14, 47] was -17.4%, the inhibition [14, 25] was -6.48% and the inhibition ([14]; single agent, at 5 µM) was 90.8%. The inhibition ([15]; at 0.5 µM) was 53.8% (inactive), the inhibition [15, 22] was 53.1% and the inhibition [15, 23] was 53.1%. It also gave an inhibition ([15]; single agent, at 0.05 µM) of -28.1% and an inhibition ([15]; single agent, at 5 µM) of 100%.
